Experimental findings from PubChem BioAssay are described below.

Test [1] can be described thus: Wnt pathway potentiators raising nuclear beta-catenin – imaging, WNT3A-conditioned medium, mouse C2C12, NPC library, primary screen (AID 1117326; in the data active = nuclear beta-catenin stimulation mostly above about 4.2%, no sharp cut-off; inactive = mostly below about 10%). The following applies: stronger effect = higher value.
The nature of test [2]: stimulators of insulin release from INS-1E, primary screen, cell-based, 5 mM glucose, NPC library (AID 1117329;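 active = compound raises insulin release from rat beta cells at 5 mM glucose, no numeric limit stated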). The following applies: rat INS-1E insulin secretion, at 10 µM, stronger effect = higher value.
A short description of test [3]: growth inhibition of GSK3B-pretreated HCT116 cells – cell-based, CellTiter-Glo, 0.2 to 20 µM (AID 1117336;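 active = compounds lowering colon cancer cell viability after pretreatment blocking the GSK3B kinase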). The note with it: HCT116 viability after GSK3B inhibitor, at 20 µM, stronger effect = higher value. (In general: In ATP-based viability assays light output follows the ATP content of the culture.)
Test [4] can be described thus: inhibition of endothelial tube formation, primary screen, imaging, VEGF stimulated, CD31 staining, tube area, NPC library (AID 1117340;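 active = compound that reduces growth-factor-driven endothelial tube area in a mixed cell culture, no cutoff stated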). The note with it: VEGF-stimulated ADSC/ECFC co-culture, at 10 µM, stronger effect = higher value.
Test [5] in a line: GLP1 release stimulators, primary, NCI-H716, NPC library (AID 1117341;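 active = compound raises GLP1 secretion from the human gut endocrine cells, with no numeric limit stated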). The note with it: NCI-H716 cells, at 10 µM, stronger effect = higher value.
Test [6] is described as follows: HCT116 colon cancer cell growth inhibition, primary screen, CellTiter-Glo luminescence, NPC library (AID 1117342;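 active = compounds that lower survival of HCT116 colon cancer cells in the luminescence readout, no numeric limit stated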). The note with it: at 20 µM (top of the series).
A short description of test [7]: reduced SW480 viability measured with CellTiter-Glo, NPC library, primary (AID 1117343;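 active = compounds that lower viability of the colon cancer cells in the luminescence readout, with no numeric limit stated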). The note with it: CellTiter-Glo luminescence; at 20 µM (top of the series) unless noted.
Test [8] in a line: NPC library primary testing for decreased DLD-1 cell viability via CellTiter-Glo (AID 1117346;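 active = compounds that lower survival of DLD-1 colon cancer cells in the luminescence readout, no cutoff given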). The following applies: DLD-1 viability, CellTiter-Glo luminescence; at 20 µM (top of the series).
Test [9] can be described thus: viability loss in pontine glioma line – cell-based, JHH-DIPG-1, MIPE4.0, CellTiter-Glo, qHTS, dose response (AID 1347062; cut-off not given, nearly all actives have AC50 up to about 27 µM). The following applies: JHH-DIPG-1 viability, CellTiter-Glo ATP luminescence.
The nature of test [10]: viability loss in pontine glioma line – cell-based, SU-DIPG-XXV, MIPE5.0, CellTiter-Glo, qHTS, dose response (AID 1347065).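 Also: cells exposed to compound for 48 hours before ATP readout.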 The note with it: CellTiter-Glo ATP luminescence.
The nature of test [11]: growth inhibition of DIPG cells – cell-based, MIPE4.0 library, CellTiter-Glo luminescence, qHTS (AID 1347066; cut-off not given, nearly all actives have AC50 up to about 30 µM;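 also: cells exposed to compound for 48 hours before readout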). The note with it: SU-DIPG-VI viability, CellTiter-Glo ATP luminescence.
The nature of test [12]: viability loss with induced miR-34 in A549 – imaging, A549 dox-inducible miR-34, nuclei and caspase counts, primary screen (AID 1347080;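 active = compounds whose cell count with miR-34 switched on is under 0.7 times the count with it off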). The note with it: A549 miR-34 inducible, Hoechst nuclei count, 48 h.
Test [13] is described as follows: MELAS cybrid and Rieske KO viability enhancers – cell-based, MELAS cybrids, Rieske KO mouse fibroblasts, CellTiter-Glo, primary screen (AID 1508586;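 active = mean z-score across replicates of 1.96 or higher in either the MELAS or the Rieske mutant cell line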;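 also: z relative to plate mean and SD of compound and empty wells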). The following applies: low glucose.
The nature of test [14]: P. berghei load reduction in hepatocytes – cell-based, HepG2, luciferase luminescence, HepG2 viability, primary screen (AID 624349; in the data active = parasite load remaining mostly below about 12%, no sharp cut-off; inactive = mostly above about 10%;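 also: 100% = mean of DMSO negative control wells on the same plate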). The note with it: P. berghei liver stage in HepG2, luciferase luminescence, concentration not given here; parasite load remaining: stronger effect = lower value; viability: measured here: HepG2 viability without parasites.
Test [15] in a line: JHH-DIPG-1 glioma cell viability, MIPE5.0 library, CellTiter-Glo luminescence, qHTS (AID 1347067).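 Also: cells exposed to compound for 48 hours before readout.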 The following applies: JHH-DIPG-1 glioma viability, CellTiter-Glo ATP luminescence.
Test [16] is described as follows: growth inhibition of DIPG cells – cell-based, MIPE5.0 library, qHTS (AID 1347068; cut-off not given, nearly all actives have IC50 up to about 30 µM). The note with it: SU-DIPG-XXV viability. On the technique in general: qHTS replaces the single test concentration by a dilution series.
The nature of test [17]: galactose survival enhancers in mitochondrial complex I cybrids – cell-based, galactose medium, ATP luminescence, primary screen (AID 1645843;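 active = z-score of at least 1.8 in each of two replicates, scored against plate mean and spread of sample wells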;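 also: positive z means more ATP and so rescue of galactose-driven cybrid death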). The note with it: complex I mutant cybrid cells, 72 h, stronger effect = higher value.
Test [18] can be described thus: viability loss in pontine glioma line – cell-based, SU-DIPG-IV, MIPE4.0, CellTiter-Glo, qHTS, dose response (AID 1347063; cut-off not given, nearly all actives have AC50 up to about 30 µM;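 also: compound exposure lasted 48 hours before the viability readout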). The following applies: CellTiter-Glo ATP luminescence.
[19] abbreviates: stronger effect = lower value, cell number ratio, induced over uninduced.
[20] abbreviates: measured here: relative caspase fold change +Dox/-Dox.
Setting [21] is: measured here: total cells with miR-34 induction, stronger effect = lower value.
Where [22] appears, read: measured here: total cells without miR-34 induction.
Where [23] appears, read: MELAS cybrid survival, CellTiter-Glo 48 h, stronger effect = higher value.
[24] abbreviates: Rieske KO mouse fibroblast survival, CellTiter-Glo 72 h.

Values joined by “and” are separate entries in the source; they are usually repeats but may differ in a detail not shown here. Equal values may be shown once. Records with an inconclusive call do not appear. Active and inactive are the calls of the source. Unless noted, the limit is not given here; nearly all actives have AC50 up to about 26 µM.

On to `O=C(O)c1ccc(-n2nc(-c3ccccc3O)nc2-c2ccccc2O)cc1`, for which the nuclear beta-catenin stimulation is 28.8% (inactive) in [1] (at 10 µM) and -2.6% in [1] (stimulation, at 2 µM). In test [2], the insulin secretion stimulation was 0.8% (inactive). Moreover, the viability decrease in [3] was 112% (active). Moreover, the tube area decrease in test [4] is 102% (active). The GLP1 secretion stimulation in [5] is 7.6% (inactive). Moreover, the inhibition of viability in test [6] was 112% (active). In addition, the viability decrease (inhibition) in test [7] was 130% (active); in [8] it was 93.6% (active). Further, the result in [9] was inactive. The figures for the AC50 in test [10] and in test [11] were 20.9 µM (active) and 23.5 µM (active), respectively. Also, the figures for the fold change in [12] (setting [19]) and in test [12] (setting [20]) were 0.936 (inactive) and 1.1, respectively. In addition, the results for the cell count in [12] (setting [21]) and in test [12] (setting [22]) were 4300 and 4600, respectively. Further, the z-score is -0.00061 (inactive) in test [13] (setting [23]) and -0.754 in [13] (setting [24]).

Consider `O=P(O)(O)C(O)(Cn1ccnc1)P(=O)(O)O`, for which the parasite load remaining in test [14] is 30.2% (inactive). Besides, in test [14], the viability amounted to 130%. Moreover, the nuclear beta-catenin stimulation in test [1] (at 10 µM) was 0.4% (inactive); in [1] (stimulation, at 2 µM) it was 1%. Further, in test [2], the insulin secretion stimulation was 0.2% (inactive). For the same compound, the viability decrease in test [3] is -1.1% (inactive). Moreover, the tube area decrease in test [4] is 8.6% (inactive). In addition, the GLP1 secretion stimulation in [5] was -0.1% (inactive). The inhibition of viability in [6] was 16.4% (inactive). Besides, the viability decrease (inhibition) in [7] was 32.9% (inactive); in [8] it was 17.2% (inactive). Besides, the outcome in [9], in [10], in test [11], in test [15] and in test [16] was inactive. The fold change in [12] (setting [19]) was 0.851 (inactive); in [12] (setting [20]), 1.6. The figures for the cell count in [12] (setting [21]) and in test [12] (setting [22]) were 9230 and 10900, respectively. Also, the z-score is -0.129 (inactive) and 0.228 (inactive) in [13] (setting [23]); -0.459 and -1.13 in test [13] (setting [24]); 0.405 (inactive) in test [17].

Regarding `N=C(N)c1ccc2cc(OC(=O)c3ccc(N=C(N)N)cc3)ccc2c1`, the nuclear beta-catenin stimulation was 0% (inactive) in [1] (at 10 µM) and 0.3% in [1] (stimulation, at 2 µM). Also, in test [2], the insulin secretion stimulation was 1.85% (inactive). Moreover, in [3], the viability decrease is 4.1% (inactive). Also, in test [4], the tube area decrease was -18% (inactive). Also, the GLP1 secretion stimulation in test [5] is 2.8% (inactive). The inhibition of viability in test [6] is 30.6% (inactive). Also, the viability decrease (inhibition) is 36.9% (inactive) in [7] and 1.2% (inactive) in test [8]. The compound was called inactive in test [9], in test [18], in [10], in [11], in test [15] and in test [16]. Further, the fold change in test [12] (setting [19]) was 1.02 (inactive) and 0.918 (inactive); in [12] (setting [20]) it was 1.3 and 0.971. The cell count in test [12] (setting [21]) is 3730 and 5820; in [12] (setting [22]) it was 3670 and 6340. Moreover, the z-score in test [13] (setting [23]) is -0.205 (inactive); in test [13] (setting [24]) it was 0.234.

As to `Cc1ccc(C(=O)c2cc(O)c(O)c([N+](=O)[O-])c2)cc1`, the parasite load remaining in test [14] was 26.1% (inactive). In addition, the viability in [14] was 97%. Further, the nuclear beta-catenin stimulation in test [1] (at 10 µM) was 5.2% (inactive); in test [1] (stimulation, at 2 µM), 1.2%. Also, in test [2], the insulin secretion stimulation was -0.8% (inactive). The viability decrease in test [3] was 43.7% (active). Moreover, in [4], the tube area decrease is 39.4% (inactive). The GLP1 secretion stimulation in test [5] was -3.6% (inactive). Besides, the inhibition of viability in test [6] was 55.5% (active). The viability decrease (inhibition) in test [7] was 84.4% (active); in test [8], 67.5% (active). Moreover, the result in test [9], in test [10], in [15] and in test [16] was inactive. For the same compound, the fold change in [12] (setting [19]) was 0.985 (inactive) and 0.843 (inactive); in [12] (setting [20]), 0.594 and 0.464. Moreover, the cell count in [12] (setting [21]) is 8860 and 9320; in test [12] (setting [22]) it was 8990 and 11100. In addition, the z-score in test [13] (setting [23]) is -0.224 (inactive) and 0.125 (inactive) and 0.577 (inactive); in [13] (setting [24]) it was -0.152 and -0.0292 and 1.07; in test [17] it was -0.715 (inactive).

In the case of `C[C@]12CCC(=O)C=C1[C@@H]1C[C@@H]1[C@H]1[C@@H]3[C@@H]4C[C@@H]4[C@@]4(CCC(=O)O4)[C@@]3(C)CC[C@@H]12`, the nuclear beta-catenin stimulation in [1] (at 10 µM) is 1.8% (inactive); in test [1] (stimulation, at 2 µM) it was 3%. Besides, in [2], the insulin secretion stimulation was 1.5% (inactive). Also, in [3], the viability decrease was 2.2% (inactive). The tube area decrease in [4] is 2.8% (inactive). In addition, the GLP1 secretion stimulation in [5] is 3.8% (inactive). Also, the inhibition of viability in [6] was 27.4% (inactive). Also, the viability decrease (inhibition) in [7] was -2.6% (inactive); in test [8] it was 3.1% (inactive). For the same compound, the call in test [9], in test [11], in [15] and in test [16] was inactive.

As a reminder, the AC50 is the concentration at which the activity in the assay is half-maximal. One may read the viability as a read-out of living cells in per cent, often relative to untreated cells.
